{"source": "PubChem BioAssay (NCATS)", "key": {"[1]": {"target": "Calcium and integrin-binding protein 1 (Homo sapiens) (UniProt Q99828)", "sequence (Q99828 whole entry, looked up)": "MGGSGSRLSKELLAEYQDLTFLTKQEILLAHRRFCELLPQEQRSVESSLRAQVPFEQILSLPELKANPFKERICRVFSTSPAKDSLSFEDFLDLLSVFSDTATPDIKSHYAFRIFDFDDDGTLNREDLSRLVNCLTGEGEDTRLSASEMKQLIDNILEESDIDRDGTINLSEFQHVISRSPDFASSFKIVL", "experiment": "Primary qHTS for Identification of Calcium Integrin Binding Protein 1 (CIB1) Competitor (AID 1508620); as to all read-outs here: top concentration of the series differs between compounds", "outline": "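Fluorescence polarization competition: CIB1-GST (1 uM final) preincubated with compound 15 min at room temperature, then FITC-labeled alphaIIb peptide (100 nM final) added for another 15 min. Polarization read at Ex 480/Em 540.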"}, "[2]": {"target": "Lysosomal acid glucosylceramidase (Homo sapiens) (UniProt P04062)", "sequence (P04062 whole entry, looked up)": "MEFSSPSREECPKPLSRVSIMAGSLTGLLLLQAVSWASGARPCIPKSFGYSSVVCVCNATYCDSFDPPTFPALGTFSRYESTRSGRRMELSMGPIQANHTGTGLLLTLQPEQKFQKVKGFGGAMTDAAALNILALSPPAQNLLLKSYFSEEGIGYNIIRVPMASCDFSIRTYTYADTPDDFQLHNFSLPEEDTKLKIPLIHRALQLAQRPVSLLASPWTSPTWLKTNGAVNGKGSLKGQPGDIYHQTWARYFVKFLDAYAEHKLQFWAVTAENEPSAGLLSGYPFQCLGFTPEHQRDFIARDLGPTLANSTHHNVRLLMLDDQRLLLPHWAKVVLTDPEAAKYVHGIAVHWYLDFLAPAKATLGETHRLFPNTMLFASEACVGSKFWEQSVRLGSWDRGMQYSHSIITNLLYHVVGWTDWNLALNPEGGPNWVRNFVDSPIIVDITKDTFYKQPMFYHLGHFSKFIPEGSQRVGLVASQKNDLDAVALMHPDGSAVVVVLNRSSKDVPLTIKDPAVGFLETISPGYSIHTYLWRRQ", "experiment": "Glucocerebrosidase-p2 (AID 348; in the data active = potency below about 10 µM; as to all read-outs here: potency is read from the fitted curve at half-maximal effect)", "conditions": "purified GBA, blue fluorogenic substrate, 40 min", "outline": "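Normal human glucocerebrosidase (0.2 nM) with blue fluorogenic substrate (80 uM final) in citrate/phosphate pH 5.9 with 10mM sodium taurocholate, 0.01% tween-20; 40 min RT, NaOH/glycine stop; fluorescence Ex 365/Em 440; AC50 from a titration from 0.6 nM upwards.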"}, "[3]": {"experiment": "AP1 Signaling Pathway (AID 357; active = well fitted curve in either direction with a large enough effect, not every such curve was filed as active)", "outline": "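Modulation of EGF-driven AP-1 transcription was assessed with a beta-lactamase reporter in ME-180 cells. Compound and EC50 EGF were co-incubated 5 hours at 37 °C before 2.5-hour CCF4 loading at room temperature and dual-emission reading.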"}, "[4]": {"target": "Cytochrome P450 1A2 (Homo sapiens) (UniProt P05177)", "sequence (P05177 whole entry, looked up)": "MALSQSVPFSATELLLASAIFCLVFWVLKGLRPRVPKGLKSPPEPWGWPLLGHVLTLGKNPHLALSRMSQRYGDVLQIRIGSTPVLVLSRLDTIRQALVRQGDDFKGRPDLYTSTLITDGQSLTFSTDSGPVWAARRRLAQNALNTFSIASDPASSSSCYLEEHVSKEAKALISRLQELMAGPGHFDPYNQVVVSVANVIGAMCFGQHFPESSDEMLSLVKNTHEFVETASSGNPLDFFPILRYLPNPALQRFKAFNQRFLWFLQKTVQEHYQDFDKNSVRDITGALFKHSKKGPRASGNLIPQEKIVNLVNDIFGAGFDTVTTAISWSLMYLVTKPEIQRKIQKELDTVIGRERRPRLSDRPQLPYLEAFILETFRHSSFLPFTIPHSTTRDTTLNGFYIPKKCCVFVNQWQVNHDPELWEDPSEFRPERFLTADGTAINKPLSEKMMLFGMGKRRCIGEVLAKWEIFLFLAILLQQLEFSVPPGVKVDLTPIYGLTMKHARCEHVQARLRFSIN", "experiment": "p450-cyp1a2 (AID 410; calls by dose curve; as to all read-outs here: potency is read from the fitted curve at half-maximal effect)", "outline": "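Luminescent demethylation readout: Luciferin-ME (100uM, equal to Km) turned over by 20nM CYP1A2 for 60 min at room temperature after NADPH regeneration addition, following 10 min compound preincubation. Normalization used 57 uM furafylline as full inhibition.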"}, "[5]": {"experiment": "Stat Signaling Pathway (AID 446; active = well fitted curve in either direction with a large enough effect, not every such curve was filed as active)", "outline": "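FRET read-out (405 nm excitation, 460/530 nm emission) of a beta-lactamase reporter under a STAT-inducible element in ME-180 cervical carcinoma cells. Cells with compound receive 40 pM IL-6 for 5 h. Values are normalised to AC90 stimulation and AC90 JAK-inhibitor controls.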"}, "[6]": {"target": "Glucocorticoid receptor (Homo sapiens) (UniProt P04150)", "sequence (P04150 whole entry, looked up, the tested form may be a part)": "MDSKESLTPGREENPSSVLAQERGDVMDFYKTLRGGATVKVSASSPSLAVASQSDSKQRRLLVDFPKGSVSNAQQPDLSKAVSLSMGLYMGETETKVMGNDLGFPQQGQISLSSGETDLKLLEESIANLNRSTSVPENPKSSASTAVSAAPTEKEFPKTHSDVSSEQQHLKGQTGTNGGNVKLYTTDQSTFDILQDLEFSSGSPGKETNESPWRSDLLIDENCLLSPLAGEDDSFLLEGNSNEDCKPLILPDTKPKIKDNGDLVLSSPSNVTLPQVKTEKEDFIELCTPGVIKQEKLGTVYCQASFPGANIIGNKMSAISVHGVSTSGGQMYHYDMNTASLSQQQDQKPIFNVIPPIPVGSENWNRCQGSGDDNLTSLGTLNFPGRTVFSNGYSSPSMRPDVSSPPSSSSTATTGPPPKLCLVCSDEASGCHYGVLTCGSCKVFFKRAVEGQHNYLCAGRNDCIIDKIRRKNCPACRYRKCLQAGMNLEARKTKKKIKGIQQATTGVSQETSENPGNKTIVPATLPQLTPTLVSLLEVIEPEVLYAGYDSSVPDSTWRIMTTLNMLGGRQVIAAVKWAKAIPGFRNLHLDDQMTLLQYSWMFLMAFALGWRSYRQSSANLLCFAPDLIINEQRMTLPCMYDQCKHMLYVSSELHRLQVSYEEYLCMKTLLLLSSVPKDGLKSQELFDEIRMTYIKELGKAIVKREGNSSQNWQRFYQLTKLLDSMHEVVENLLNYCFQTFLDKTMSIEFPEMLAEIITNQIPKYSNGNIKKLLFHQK", "experiment": "GR-EFC Redistribution (AID 451; calls by dose curve; as to all read-outs here: potency is read from the fitted curve at half-maximal effect)", "conditions": "CHO-K1 GR-EFC translocation, beta-gal luminescence, 2 h", "outline": "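CHO-K1 cells stably expressing nuclear-localized β-gal enzyme acceptor and GR fused C-terminally to the enzyme donor fragment; ligand-driven nuclear translocation restores β-gal by complementation. Compounds titrated up to 46 uM final, 2 h at 37 °C; luminescence read.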"}, "[7]": {"target": "Mitogen-activated protein kinase 10 (Mus musculus) (UniProt Q61831)", "experiment": "JNK3 AlphaScreen Assay (AID 530; active = well fitted curve in either direction with a large enough effect, not every such curve was filed as active;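 as to all read-outs here: kinase came from lysate of stimulated human HepG2 cells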)", "outline": "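Phosphorylation of biotinylated GST-cJun(1-79) at Ser73 is measured by AlphaScreen proximity luminescence. Enzyme is JNK3 in HepG2 lysates activated with interleukin-1beta and tumor necrosis factor alpha; ATP is 10 uM final.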"}, "[8]": {"target": "3',5'-cyclic-AMP phosphodiesterase 4B (Homo sapiens) (UniProt Q07343)", "sequence (Q07343 whole entry, looked up)": "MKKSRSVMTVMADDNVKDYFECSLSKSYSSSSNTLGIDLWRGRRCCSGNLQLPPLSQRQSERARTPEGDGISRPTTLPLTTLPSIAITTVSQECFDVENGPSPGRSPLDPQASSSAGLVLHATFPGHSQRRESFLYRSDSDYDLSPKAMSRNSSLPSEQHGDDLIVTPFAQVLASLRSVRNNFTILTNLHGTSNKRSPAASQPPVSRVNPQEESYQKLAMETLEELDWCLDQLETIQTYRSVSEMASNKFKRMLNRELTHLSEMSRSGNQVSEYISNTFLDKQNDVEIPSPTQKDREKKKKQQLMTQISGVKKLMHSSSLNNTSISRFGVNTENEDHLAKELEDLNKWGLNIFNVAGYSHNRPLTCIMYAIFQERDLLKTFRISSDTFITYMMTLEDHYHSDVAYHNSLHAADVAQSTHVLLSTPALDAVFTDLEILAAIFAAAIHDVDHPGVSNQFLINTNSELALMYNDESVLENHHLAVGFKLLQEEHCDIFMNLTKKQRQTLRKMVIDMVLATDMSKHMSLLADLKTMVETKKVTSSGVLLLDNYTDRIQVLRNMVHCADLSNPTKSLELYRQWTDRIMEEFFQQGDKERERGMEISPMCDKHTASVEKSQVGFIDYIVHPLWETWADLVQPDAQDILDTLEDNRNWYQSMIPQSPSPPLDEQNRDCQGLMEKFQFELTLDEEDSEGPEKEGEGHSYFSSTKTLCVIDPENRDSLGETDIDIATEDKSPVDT", "experiment": "qHTS Assay for Inhibitors of PDE-IV (AID 607; active = well fitted activation curve with a large enough effect in the main read-out, with a control signal flat, not every such curve was filed as active)", "outline": "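Cell-based read-out of cAMP via a modified cyclic nucleotide-gated channel and membrane potential dye (535/590 nm) in HEK293 cells expressing PDE4 endogenously. Compounds tested up to 22.9 uM final; 100 uM RO 20-1724 reference.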"}, "[9]": {"target": "Cytochrome P450 3A4 (Homo sapiens) (UniProt P08684)", "sequence (P08684 whole entry, looked up)": "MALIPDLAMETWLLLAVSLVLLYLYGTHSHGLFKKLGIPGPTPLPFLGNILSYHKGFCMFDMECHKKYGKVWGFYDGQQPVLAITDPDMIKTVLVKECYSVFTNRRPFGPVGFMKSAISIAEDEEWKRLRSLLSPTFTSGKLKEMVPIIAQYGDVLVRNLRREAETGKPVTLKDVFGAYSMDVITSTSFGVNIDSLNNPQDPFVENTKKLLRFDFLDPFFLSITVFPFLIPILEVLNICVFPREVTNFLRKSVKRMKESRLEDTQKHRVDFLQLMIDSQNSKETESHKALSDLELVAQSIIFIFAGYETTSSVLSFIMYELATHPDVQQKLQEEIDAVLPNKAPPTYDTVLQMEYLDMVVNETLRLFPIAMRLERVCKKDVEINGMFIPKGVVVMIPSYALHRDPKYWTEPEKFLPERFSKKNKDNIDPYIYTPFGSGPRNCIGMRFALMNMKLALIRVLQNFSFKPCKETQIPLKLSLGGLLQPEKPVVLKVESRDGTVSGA", "experiment": "qHTS Assay for Activators of Cytochrome P450 3A4 (AID 885); as to all read-outs here: nearly all actives have a fitted effect of over 65% in size", "outline": "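Luminescent readout of luciferin formed from 25 uM Luciferin-PPXE (KM level) by 20 nM CYP3A4 in 200 mM KPO4, with 60 min NADPH-driven reaction at room temperature after 10 min compound exposure. Ketoconazole (57 uM) defined 100% inhibition.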"}, "[10]": {"experiment": "Confirmatory qHTS for small molecule stabilizers of the endoplasmic reticulum resident proteome: Secreted ER Calcium Modulated Protein (SERCaMP) assay (AID 1508628); also: potency is read from the fitted curve at half-maximal effect; as to all read-outs here: nearly all actives have a fitted effect of over 40% in size", "outline": "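Reporter secretion upon ER calcium depletion (100 nM thapsigargin, 4 h, 37C) is measured as medium luminescence with coelenterazine, after 16 h compound pretreatment of SH-SY5Y-GLuc-SERCaMP cells; primary at three concentrations up to 38.3 uM, follow-up at 11 (up to 76.6 uM).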"}, "[11]": {"tested_on": "HIV-1 nucleocapsid protein NCp7 (binding to TG oligonucleotide)", "experiment": "HIV Nucleocapsid (AID 346; call rule not given here;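 as to all read-outs here: potency is read from the fitted curve at half-maximal effect; potency is for inhibitors that block NC binding and lower polarization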)", "conditions": "HIV-1 NC / fluorescein-TGTGTGTG probe, fluorescence polarization", "outline": "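HIV-1 NC (100 nM) binding to fluorescein-labelled ssDNA TG4xF (10 nM) in Hepes pH 7.5, 250mM NaCl, 1uM ZnCl2, TCEP and 2-mercaptoethanol; compounds pin-transferred, 1 hr room temperature, fluorescence polarization read on CCD imager.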"}, "[12]": {"experiment": "qHTS Assay for Lipid Storage Modulators (AID 1519; calls by dose curve)", "conditions": "Drosophila S3 cells, BODIPY lipid droplet/cell ratio, laser cytometry, cells loaded with oleic acid; for activity change, negative = inhibition: at 57.5 µM (top of the series)", "outline": "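Cells seeded at 5,000 per well were treated with compounds over a concentration series and loaded with oleic acid (400 uM, as added). Lipid droplet fluorescence (488 nm excitation, 500-530 nm channel) was read by laser-scanning cytometry and normalized to 20 uM Triacsin C.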"}, "[13]": {"experiment": "Cell Viability qHTS for small molecule stabilizers of the endoplasmic reticulum resident proteome (AID 1508629)", "conditions": "cell viability counter-screen, 100 nM thapsigargin for final 4 h"}, "[14]": {"target": "Cytochrome P450 3A4 (Homo sapiens) (UniProt P08684)", "experiment": "qHTS Assay for Inhibitors and Substrates of Cytochrome P450 3A4 (AID 884); also: nearly all actives have a fitted effect of over 50% in size", "outline": "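Luminescent readout of luciferin produced by CYP3A4 (20 nM) dealkylation of Luciferin-PPXE, 25 uM (its KM). NADPH-driven reaction ran 60 min at RT after 10 min compound preincubation; data scaled to 57 uM ketoconazole as 100% inhibition.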"}, "[15]": {"experiment": "Confirmation and Secondary Assay for Modulators of Hemoglobin Beta Chain Splicing at IVS2 654 locus (AID 910)", "outline": "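HeLa cells stably carrying EGFP interrupted by mutant beta-globin IVS2-654 intron (CMV-driven) were treated with compound for 2 days at 37C; corrected splicing was scored as total peak GFP intensity per well (488 nm excitation, 500-520 nm emission).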"}, "[16]": {"experiment": "Primary qHTS for small molecule stabilizers of the endoplasmic reticulum resident proteome: Secreted ER Calcium Modulated Protein (SERCaMP) assay (AID 1508630)", "outline": "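The SH-SY5Y reporter protocol was run at 3 concentrations up to 38.3 uM (primary) or 11 concentrations (follow-up): 16 h compound, 100 nM thapsigargin for 4 h, then extracellular luciferase luminescence.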"}, "[17]": {"conditions": "measured here: cell count channel max response"}, "[18]": {"conditions": "measured here: lipid channel max response"}}, "note": "Results filed as inconclusive are left out. A call without a number means that no potency is given here. Active and inactive are the calls of the source. Unless noted, calls follow the shape of the dose curve; as a rule, active = well fitted curve in the direction sought with a large enough effect; inconclusive = small, poorly fitted or top-dose-only effect, or another doubt; inactive = no such curve, though single readings can be large; an effect the other way counts as inactive or inconclusive."}
{"smiles": "Cn1cc(P(=S)(c2ccccc2)c2ccccc2)c2ccccc21", "values": [{"measurement": "outcome", "setting": "[1]", "value": "inactive"}]}
{"smiles": "COc1ccc(NC(=O)N2CCCC3(CCN(C(=O)Oc4ccccc4)CC3)C2)cc1", "values": [{"measurement": "Potency", "setting": "[2]", "value": "> 11.4 µM (inactive)"}, {"measurement": "outcome", "setting": "[3]", "value": "inactive"}, {"measurement": "Potency", "setting": "[4]", "value": "12.6 µM (active)"}, {"measurement": "outcome", "setting": "[5]", "value": "inactive"}, {"measurement": "Potency", "setting": "[6]", "value": "> 46 µM (inactive)"}, {"measurement": "outcome", "setting": "[7]", "value": "inactive"}, {"measurement": "Potency", "setting": "[8]", "value": "inactive"}, {"measurement": "Potency", "setting": "[9]", "value": "inactive"}, {"measurement": "Potency", "setting": "[10]", "value": "inactive"}]}
{"smiles": "S=P(c1ccccc1)(c1ccccc1)c1c[n+](Cc2ccccc2)c2ccccn12", "values": [{"measurement": "outcome", "setting": "[1]", "value": "inactive"}]}
{"smiles": "c1ccc(N2CC[C@@]3(CCCNC3)C2)cc1", "values": [{"measurement": "Potency", "setting": "[11]", "value": "> 20 µM (inactive)"}, {"measurement": "Potency", "setting": "[2]", "value": "> 11.4 µM (inactive)"}, {"measurement": "outcome", "setting": "[3]", "value": "inactive"}, {"measurement": "Potency", "setting": "[4]", "value": "39.8 µM (active)"}, {"measurement": "outcome", "setting": "[5]", "value": "inactive"}, {"measurement": "Potency", "setting": "[6]", "value": "> 46 µM (inactive)"}, {"measurement": "outcome", "setting": "[7]", "value": "inactive"}, {"measurement": "Potency", "setting": "[8]", "value": "inactive"}, {"measurement": "Potency", "setting": "[9]", "value": "inactive"}, {"measurement": "activity change, negative = inhibition", "setting": "[12]", "value": "5.37% (inactive)"}, {"measurement": "max response", "setting": "[12]; [17]", "value": 5.01, "unit": "%"}, {"measurement": "max response", "setting": "[12]; [18]", "value": 10.7, "unit": "%"}, {"measurement": "Potency", "setting": "[10]", "value": "44.7 µM (active)"}, {"measurement": "max response", "setting": "[13]", "value": "3.77% (inactive)"}]}
{"smiles": "CC(=O)C1=C(O)C2C3c4c[nH]c5cccc(c45)CC3C(C)(C)N2C1=O", "note": "(stereo unspecified)", "values": [{"measurement": "Potency", "setting": "[14]", "value": "inactive"}, {"measurement": "Potency", "setting": "[15]", "value": "inactive"}, {"measurement": "activity change, negative = inhibition", "setting": "[12]", "value": "8.13% (inactive)"}, {"measurement": "max response", "setting": "[12]; [17]", "value": 15.9, "unit": "%"}, {"measurement": "max response", "setting": "[12]; [18]", "value": 22.7, "unit": "%"}, {"measurement": "max response", "setting": "[13]", "value": "-5.15% (inactive)"}]}
{"smiles": "COCC#CCN1CCCCC1c1cccnc1", "note": "(stereo unspecified)", "values": [{"measurement": "outcome", "setting": "[16]", "value": "inactive"}]}
{"smiles": "N#Cc1c(-c2cccc(-c3no[n+]([O-])c3C#N)c2)no[n+]1[O-]", "values": [{"measurement": "outcome", "setting": "[1]", "value": "inactive"}]}
{"smiles": "CC(C)C1C(=O)N2CCC[C@H]2[C@]2(O)O[C@](NC(=O)[C@@H]3C=C4c5cccc6[nH]cc(c56)C[C@H]4N(C)C3)(C(C)C)C(=O)N12", "note": "(stereo partly specified)", "values": [{"measurement": "Potency", "setting": "[10]", "value": "31.6 µM (active)"}]}
{"smiles": "CCOC(=O)c1ncc2[nH]c3ccc(OCc4ccccc4)cc3c2c1COC", "values": [{"measurement": "outcome", "setting": "[16]", "value": "inactive"}]}
{"smiles": "S=P(c1ccccc1)(c1ccccc1)c1c[nH]c2ccccc12", "values": [{"measurement": "outcome", "setting": "[1]", "value": "inactive"}]}
